In the library only some 13% were active in any assay of this set; here they are far more common.
FMDV antiviral: foot and mouth disease virus antiviral activity. actives 1.2% (n = 410,000). FMDV antiviral cell-based qHTS. Potency, µM (doses to about 57.9 µM), without a hit: at the top dose activity change, negative = inhibition, usual class: inhibitors; calls by dose curve; tested in HEK293T cells; note: read-out not given here; potency is the fitted concentration of half-maximal effect; % is set by controls: 0 for no effect and ±100 for the full control effect; nearly all actives have a fitted effect of over 45% in size
Shiga inhibitor: Shiga toxin inhibition; Vero cells, Shiga toxin protein synthesis inhibition reporter; inhibition, % at 38.7 µM; actives 9.2% (n = 290,000); AID 2315; in the data active = inhibition mostly above about 28%, no sharp cut-off; inactive = mostly below about 43%; note: 0% is about no effect
MARV entry inh: Marburg virus entry inhibition; AID 540276; Marburg virus pseudotyped entry inhibition, cell reporter; Potency, µM (series often up to 37.8 µM), inactives show top-dose activity change, negative = inhibition, most hits filed as inhibitors; actives 1.8% (n = 300,000); calls by dose curve; tested in HEK293 cells; note: potency is the fitted concentration of half-maximal effect; % is set by controls: 0 for no effect and ±100 for the full control effect
HCV inhibitor: inhibitors of hepatitis C virus infection; Huh7.5.1 HCVcc-Cre infection, luciferase reporter, 44 h; Potency, µM (titrated, usually from 41.8 µM), without a hit: at the top dose activity change, negative = inhibition, actives largely listed as inhibitors; actives 3.4% (n = 340,000); AID 651820; active = well fitted inhibition curve with a large enough effect; inconclusive = small, poorly fitted or top-dose-only effect, or another doubt; inactive = no such curve, though single readings can be large or run the other way; note: potency is the fitted concentration of half-maximal effect; % is set by controls: 0 for no effect and ±100 for the full control effect
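After 44 h co-culture of compound, cells and HCVcc-Cre (~0.5 moi), substrate is added for 15 min at room temperature and luciferase measured over 15 sec. Cells were seeded at 1,000/well and pre-cultured 4 h.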
Cycloheximide cs: counter-screen for Shiga toxin inhibitors: cycloheximide protein synthesis inhibition | cell reporter, cycloheximide protein synthesis inhibition counterscreen | max response, % | actives 12% (n = 300,000); in the data active = max response mostly above about 13%, no sharp cut-off; inactive = mostly below about 14%; note: read at 38.3 µM for the half of the compounds with a filed dose; 0% is about no effect
Lassa entry inh: inhibitors of Lassa virus binding or cell entry; Lassa virus pseudotype entry inhibition, cell reporter; Potency, µM (series often up to 37.9 µM), without a hit: top-dose activity change, negative = inhibition, most hits filed as inhibitors; actives 1.2% (n = 300,000); calls by dose curve; tested in HEK293 cells; note: potency is the fitted concentration of half-maximal effect; % is set by controls: 0 for no effect and ±100 for the full control effect; nearly all actives have a fitted effect of over 50% in size
Active calls of the source: *; ? = inconclusive; . = no result shown; ! = not confirmed by another sample; [ ] = another dose, or the depositor's remark.

SMILES	FMDV antiviral	Shiga inhibitor	MARV entry inh	HCV inhibitor	Cycloheximide cs	Lassa entry inh
CCN(CC)CCN1c2ccccc2Sc2ccc3ccccc3c21	-16%	-6	10µM*	?	-3	11%[46.1 µM]
COc1cccc(-c2cc(C(=O)Nc3cccnc3)no2)c1	3%	80*	?	?	31*	0%
CCOC(=O)CN1CC23C=CC(O2)C(C(=O)NC2CCCC2)C3C1=O (centres undefined)	0%	12	.	1%	-1	.
N#Cc1cccnc1Nc1ccc(Cl)cc1	-6%	8	26%[46.1 µM]	12%	10	1%
O=[N+]([O-])c1ccc2[nH]c3nc4ccccc4nc3c2c1	8%	23	.	19%	17	.
Cc1cccc(C(=O)N/N=C/c2ccncc2)c1	9%	6	-7%	5%	14*	1%
Cc1cc(-c2ccc(Cl)cc2)c2cnn(C(C)C)c2n1	7%	19	.	?	30*	.
Cc1ccc(C(=O)NCCSc2c(C)[nH]c3ccccc23)cc1[N+](=O)[O-]	35µM*	24	9%	11µM*	9	?
COc1ccc(-c2ccncc2)cc1OC	-8%	.	.	.	.	.
CCOCCCNC(=O)C(c1ccc(Cl)cc1)N(Cc1cccs1)C(=O)c1ccc(NC(C)=O)cc1 (centres undefined)	0%	.	10µM*	.	.	?
COc1ccc(NC(C)=O)cc1S(=O)(=O)Nc1ccccc1C(=O)N1CCCC1	0%	8	8%[46.1 µM]	26%	-6	14%
CCOC(=O)N1CCC(=NNc2ccnc3cc(Cl)ccc23)CC1	-10%	12	?	?	4	14%
CC(C)C1Cc2c(sc3[nH]c(=S)n(Cc4ccccc4)c(=O)c23)CO1 (centres undefined)	?	-4	?	19%	0	0.79µM*
Cc1ccccc1NS(=O)(=O)c1cc(C(=O)NCCC2=CCCCC2)ccc1C	.	-18	-45%	?	2	?
CC(C)Oc1cccc(C(=O)C2CCCN(C(=O)c3ccsc3)C2)c1 (centres undefined)	-1%	31	.	19%	9	.
COc1ccc(-c2ccc(OC)cc2)cc1	63%	13	9%	-1%	34*	4%
CCc1ccc(-c2nc(CN3CCC(C(=O)NCc4ccccc4OC)CC3)c(C)o2)cc1	?	19	?	10µM*	16	?
CCOC(=O)Cc1c(C)nc2c(-c3cccc(Br)c3)c[nH]n2c1=O	-18%	-18	?	?	-1	16µM*
C=C1CCN(C(CC(C)C)C(=O)NCc2ccc(Cl)c(Cl)c2)S(=O)(=O)c2ccccc21 (centres undefined)	.	-9	.	.	-2	.
CCNC(=S)N/N=C/c1ccc(-c2ccccc2)o1	18%	49*	4%	?	24*	-10%
COc1ccc(-c2ccc(-c3noc(-c4ccccc4)n3)c(OC)n2)cc1	0%	-4	-3%	-3%	1	20%
O=C(NCc1ccco1)c1nc2ccccc2s1	55%	77*	?	0%	23*	5%
COC(=O)c1c(-c2cccnc2)csc1NC(=O)c1cc(C)on1	41%	83*	?	?	63*	?
C=CCNC(=O)c1cc2c(=O)n3ccccc3nc2s1	50%	72*	.	-1%	34*	.
Cc1ccc(-c2cc(Cc3ccc(N(C)C)cc3)c(=O)[nH]n2)cc1	23%	16	.	?	-2	.
SMILES	FMDV antiviral	Shiga inhibitor	MARV entry inh	HCV inhibitor	Cycloheximide cs	Lassa entry inh
O=C1C2C3C=CC(C3)C2C(=O)N1c1ccc(N2CCN(c3ccccn3)CC2)c([N+](=O)[O-])c1 (centres undefined)	?	11	.	10µM*	3	.
O=C(Cc1ccc(Cl)cc1Cl)NC1CCCCCC1	-14%	14	?	-7%	-2	14%[46.1 µM]
CCOc1cc(CN2CCC(CO)(Cc3cccc(C(F)(F)F)c3)CC2)ccc1OC	-6%	-14	4.5µM*	?	-4	-22%[46.1 µM]
Cc1ccc2cc(C(c3nnnn3C3CCCC3)N(Cc3ccco3)Cc3cccs3)c(=O)[nH]c2c1 (centres undefined)	-5%	-4	?	-24%	8	?
COCCNCC(=O)NC12CC3CC(CC(C3)C1)C2	-3%	6	3%[46.1 µM]	18%	-1	-11%
O=C(Nc1ccccc1F)c1ccccc1C(=O)Nc1ccccc1F	-8%	.	.	-4%	.	.
O=C(NCc1ccco1)Nc1ccc(Br)cc1	25%	66*	?	-16%	21	19%
CC[C@H]1C/C=C\Cc2ccccc2[C@@H](C(=O)C[C@@H](O)CC(C)=O)OC1=O	-27%	.	.	-45%	.	.
NC(=O)c1ccccc1OCC(=O)Nc1ccc2c(c1)OCCO2	26%	.	?	-22%	.	-30%[46.1 µM]
CN(c1ccc(C(=O)Nc2ccc(CC#N)cc2)cc1)S(C)(=O)=O	17%	58*	.	5%	19	.
Cc1ccc(Nc2ncccc2C(=O)O)cc1C	39%	92*	.	15%	21*	.
CCC(Sc1nc2ccccc2c(=O)n1CCN1CCOCC1)C(=O)NCc1cccnc1 (centres undefined)	-20%	-11	4%	2%	-1	2%
O=C(NC1CCOc2ccccc21)c1ccccn1 (centres undefined)	-2%	-11	8%[46.1 µM]	7%	-3	15%[46.1 µM]
COc1ccnc(CSC(N)=Nc2cccc(C(F)(F)F)c2)c1	?	42	-13%	36%	25*	3%
CC(=O)c1cccc(NS(=O)(=O)c2ccc(C(=O)Nc3ccccc3)cc2)c1	-13%	-22	?	4.5µM*	2	?
Cc1ccc(NC(=O)c2cc(N(C)C)ccc2[P+](=O)O)cc1	.	105*	?	18%	84*	23%
Cc1nc(NC(=O)c2ccccc2)sc1Cc1ccc2c(c1)OCO2	21%	25*	?	?	68*	-13%
Nc1ccccc1C(=O)N/N=C1/C2CN3CCN(C2)CC1(Cc1ccccc1)C3	-5%	29	4%[46.1 µM]	11%	-6	0%[46.1 µM]
CNc1ncc(C(=O)c2ccccc2)s1	0%	70*	?	17%	41*	20%
COc1ccc(-c2cccc(-c3cc(=O)oc4cc(OC)cc(OC)c34)c2)cc1	-26%	.	.	?	.	.
Nc1ccccc1C(=O)N/N=C1\C2CN3CCN(C2)CC1(c1ccccc1)C3	20%	81*	9%	7%	50*	20%
COc1ccc(NC(c2nnc(-c3ccccc3)o2)c2ccccc2F)cc1Cl (centres undefined)	-9%	.	?	.	.	6%[46.1 µM]
CC(C)Oc1cccc(C(=O)N2CCCC2)c1	1%	-5	13%[46.1 µM]	14%	15	5%[46.1 µM]
O=C(Nc1nc(-c2cccnc2)cs1)c1ccccc1Cl	9%	18	-20%[46.1 µM]	-25%	-2	2%
Clc1cccc(Cl)c1-c1nnc2ccc(N3CCOCC3)nn12	-6%	-7	?	-9%	-2	-16%
Cc1cccc(NC(=O)Nc2ccc3c(c2)CCC3)c1	48%	97*	.	?	56*	.
CCN(CCCNC(=O)CCC(=O)N1CCOc2ccccc21)Cc1ccccc1	-19%	-4	.	7%	1	.
Cc1c(-c2ccccc2)[nH]n2c(=O)c3c(nc12)CCCC3	20%	44*	?	-22%	29*	2%
CCOc1ccc(C(=O)NCC(=O)OCC(=O)Nc2cccc(S(=O)(=O)N3CCCC3)c2)cc1	38%	-6	.	15%	1	.
